# Bioassay records deposited in PubChem by National Center for Advancing Translational Sciences (NCATS).
# KDM5B inhibitor = Primary screen for KDM5B Histone Demethylases FDH-coupled qHTS. 2.6% of 220,000 active. KDM5B demethylase, FDH-coupled NADH fluorescence (FDH is formaldehyde dehydrogenase). Lysine-specific demethylase 5B (Homo sapiens), Q9UGL1. AID 1347165, 2019. Potency, µM (top dose mostly 57.7 µM), usual class: inhibitors; active = well fitted inhibition curve with a large enough effect; inconclusive = small, poorly fitted or top-dose-only effect; inactive = no such curve, though single readings can be large or run the other way; note: potency is the fitted concentration of half-maximal effect; 0% is about no effect; nearly all actives have a fitted effect of over 70% in size
# Target sequence (Q9UGL1 whole entry, looked up): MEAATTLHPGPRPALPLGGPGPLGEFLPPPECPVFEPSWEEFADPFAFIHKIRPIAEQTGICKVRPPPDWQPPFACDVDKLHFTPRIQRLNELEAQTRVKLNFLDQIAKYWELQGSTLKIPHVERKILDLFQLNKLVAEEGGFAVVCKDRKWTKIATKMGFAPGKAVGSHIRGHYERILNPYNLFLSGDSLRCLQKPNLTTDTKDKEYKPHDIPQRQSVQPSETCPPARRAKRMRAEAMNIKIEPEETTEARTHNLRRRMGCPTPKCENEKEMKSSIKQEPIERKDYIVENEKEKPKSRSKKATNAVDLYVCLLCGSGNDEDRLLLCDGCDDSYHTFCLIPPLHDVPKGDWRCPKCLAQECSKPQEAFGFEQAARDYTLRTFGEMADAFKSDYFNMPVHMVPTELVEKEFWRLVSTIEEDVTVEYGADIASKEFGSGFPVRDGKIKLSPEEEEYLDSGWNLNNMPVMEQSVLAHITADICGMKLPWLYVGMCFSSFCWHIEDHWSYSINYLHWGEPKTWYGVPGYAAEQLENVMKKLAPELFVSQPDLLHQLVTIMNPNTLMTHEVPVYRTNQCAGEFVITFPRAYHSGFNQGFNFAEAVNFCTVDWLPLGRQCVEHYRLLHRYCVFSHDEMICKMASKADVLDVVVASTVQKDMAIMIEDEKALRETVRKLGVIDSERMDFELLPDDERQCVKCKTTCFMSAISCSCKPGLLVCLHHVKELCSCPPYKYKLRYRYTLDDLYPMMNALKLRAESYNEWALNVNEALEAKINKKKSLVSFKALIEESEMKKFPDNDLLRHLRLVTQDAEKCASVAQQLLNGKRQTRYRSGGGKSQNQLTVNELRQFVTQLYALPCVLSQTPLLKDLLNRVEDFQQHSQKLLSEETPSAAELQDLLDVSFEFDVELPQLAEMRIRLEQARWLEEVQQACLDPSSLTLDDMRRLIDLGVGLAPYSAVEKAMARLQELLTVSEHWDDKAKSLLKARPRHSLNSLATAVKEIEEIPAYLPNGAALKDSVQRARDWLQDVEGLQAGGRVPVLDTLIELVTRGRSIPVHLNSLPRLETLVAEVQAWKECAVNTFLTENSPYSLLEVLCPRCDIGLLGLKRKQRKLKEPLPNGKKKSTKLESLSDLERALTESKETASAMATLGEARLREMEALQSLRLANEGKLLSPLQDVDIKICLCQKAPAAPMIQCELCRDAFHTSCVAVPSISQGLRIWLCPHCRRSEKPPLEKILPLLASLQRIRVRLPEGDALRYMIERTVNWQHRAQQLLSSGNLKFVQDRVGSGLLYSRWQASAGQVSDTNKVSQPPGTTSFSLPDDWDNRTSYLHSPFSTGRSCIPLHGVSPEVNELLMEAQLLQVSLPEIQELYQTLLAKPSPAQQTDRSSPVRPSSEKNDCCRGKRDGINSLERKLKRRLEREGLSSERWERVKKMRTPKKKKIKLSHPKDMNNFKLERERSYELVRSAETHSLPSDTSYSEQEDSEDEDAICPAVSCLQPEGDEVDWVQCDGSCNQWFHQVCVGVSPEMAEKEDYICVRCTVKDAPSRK
#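 Compound dilutions met 200 nM (final) KDM5BΔAP for 10 min at room temperature before substrate addition. The substrate mix held 12.5 µM H3K4me3 with cofactors 25 µM α-ketoglutarate and 50 µM Fe²⁺. NADH signal gain over 30 min defined activity.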
# IP6K1 inhibitor = Primary qHTS assay for small molecule inhibitors of Inositol hexaphosphate kinase 1 (IP6K1); IP6K1 kinase, ADP-Glo luminescence, 2 h; stronger effect = lower value; activity change, % (series mostly up to about 58 µM); 0.81% of 140,000 active; in the data active = activity change below about -25%; note: % is set by controls: 0 for no effect and ±100 for the full control effect
#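 ADP-Glo luminescence measures ADP made by human IP6K1 during a 2 h RT reaction with ATP/IP6 (mix at 1.3 mM/130 uM); top library doses 57.5 and 19.1 uM final.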
# * marks the source's active call; other numbers are inactive results; i = inactive; ? = inconclusive; · = not tested or not shown. Only some compounds are listed: those with a hit (about 2.7% of all), similar ones and a draw of the others.
SMILES,KDM5B inhibitor,IP6K1 inhibitor
O=C(c1cccc(Cl)c1)N1CCN(c2cc(-c3ccc(Cl)cc3)[nH]n2)CC1,i,3
Cc1nnc(N2C(=O)c3oc4ccccc4c(=O)c3C2c2ccc(Cl)cc2)s1 (stereo unspecified),i,-4
CC(C)c1noc(-c2cn(C3CCCN(C(=O)c4cccc5[nH]ccc45)C3)nn2)n1 (stereo unspecified),18µM*,0
O=C(Cc1ccc(F)cc1)NC1CCN(c2ccc3nnc(-c4ccccc4)n3n2)C1 (stereo unspecified),·,-10
CCN(Cc1ccccc1)C(=O)c1cc(-c2ccncc2)cn1Cc1ccc(C)cc1,?,-17
COc1ccc(OC)c(CN2CCCn3nc(C)c(-c4cccnc4N4CCOCC4)c32)c1,13µM*,10
COc1cc(OC)cc(C(=O)Oc2cccc3ccccc23)c1,i,·
CC(C)NC(=O)c1ccc(I)cc1,i,·
COc1cc(C#N)ccc1OC(=O)c1ccc(F)cc1Cl,i,·
COc1nc2nc(CC3CC3)n(C)c2cc1-c1ccnc(C)c1,40µM*,9
COC(=O)[C@@H]1Cc2c([nH]c3ccccc23)[C@H]2C[C@@H](NCCCn3ccnc3)C[C@@H](c3ccccc3F)N21,25µM*,10
CCc1ccc2oc(C(=O)Nc3cccc(Cl)c3)cc(=O)c2c1,i,·
CCCCNC(=O)Cc1csc2nc(C)c(-c3cc(C)n(-c4cccc(Cl)c4)n3)c(=O)n12,?,23
COc1cccc(C(=O)N2CCCC3(C2)Nc2cccnc2NC3=NCc2ccccc2)c1 (stereo unspecified),28µM*,-3
CCCc1noc(-c2ccn3c(CNC(=O)Cc4ccc(Cl)cc4)nnc3c2)n1,?,18
O=C(NCC1CC1)c1ccc2nnc(-c3cc(C(F)(F)F)cc(C(F)(F)F)c3)n2c1,·,7
O=C(Nc1ccc(Cl)cc1)c1nc2c(o1)CCN(CC1CC1)CC2,i,9
CN(C)C[C@@H]1CN(C2CCOCC2)C[C@H]1NC(=O)Cc1ccsc1,?,9
CCN(CC)C(=O)Cn1nc(-c2ccc(C)c(S(=O)(=O)N(C)C)c2)c2ccccc2c1=O,i,·
COc1ccc(-c2cc(C(=O)NC3CC3)c3c(C4CCNCC4)noc3n2)cc1,?,2
Cc1ccn2c(=O)cc(CN3CC[C@@H]4[C@@H](CCC(=O)N4CCC(C)C)C3)nc2c1,28µM*,6
O=S(=O)(CC(CN1CCOCC1)N1CCCCC1)c1ccc2ccccc2c1 (stereo unspecified),i,·
Cc1cc(C)cc(-n2c(C)c(C)n3c4c(=O)[nH]c(=O)n(C)c4nc23)c1,i,·
O=C(CN1CCOC1=O)N1CCCC(c2ccccc2)(c2ccccc2)C1,i,17
Cc1cccc2sc(N3CCN(C(=O)c4ccco4)CC3)nc12,i,19
SMILES,KDM5B inhibitor,IP6K1 inhibitor
Cc1cccc(-c2cccc(CN3CCC(NC(=O)c4ccncc4)CC3)c2)c1,·,0
CCOC(=O)C1CCN(C(=O)c2cn3ccnc(-c4ccc(OC)cc4)c3n2)CC1,25µM*,22
Cc1nc2c(c(-c3ccc(O)cc3)n1)CN(Cc1ccc(OC(F)(F)F)cc1)CCC2,i,-2
Cn1nc(C(=O)N2CCc3nc4cc[nH]n4c(=O)c3C2)c2ccccc21,32µM*,6
CCCNc1nc2ccccc2nc1C(=O)Nc1ccccc1,i,·
CCOC(=O)C1CCCN(C(=O)c2cn3cc(-c4cccc(OC)c4)sc3n2)C1 (stereo unspecified),·,4
Cc1ccc(C#N)c(N2CCC3(CC2)CC(c2ccccc2)C(=O)N3C)n1 (stereo unspecified),28µM*,2
CCOC(=O)C(Cc1cccc(N2CCN(C(=O)c3ccccc3Cl)CC2)c1)OC (stereo unspecified),·,5
O=C1NC2(CCN(Cc3ccc(OC(F)(F)F)cc3)CC2)COc2ccccc21,i,10
Cc1ccc(-c2csc(-c3nc(-c4ccccc4)cs3)n2)c(C)c1,i,·
CCCN(C)c1nccnc1OC1CCN(C(=O)c2ccncc2)C1 (stereo unspecified),i,24
CCNc1ncc(C(=O)N[C@H](c2cccs2)C2CC(O)C2)cn1 (stereo partly specified),22µM*,13
Cc1c(O)nc(SCC(=O)Nc2cccc(C(F)(F)F)c2)n(-c2ccccc2)c1=O,i,·
CCOC(=O)CN1CCCC1c1ccc(C(=O)NCCn2ccnc2)s1 (stereo unspecified),28µM*,13
O=C1CN(Cc2ccc(-c3ccccc3)cc2)CCN1c1ccc(Cl)nn1,i,17
C1CCC(c2nc(CCOCC3CCCC3)no2)NC1 (stereo unspecified),28µM*,2
Cc1noc(-c2ccc(OC(F)(F)F)cc2)c1C(=O)NCCC(c1ccccc1)c1ccccc1,?,0
c1ccc(-c2noc(-c3cncnc3NCC3CCCO3)n2)cc1 (stereo unspecified),?,5
